Screens as filed in PubChem BioAssay.
Pf Dd2 inh: inhibitors of Plasmodium falciparum Dd2 growth. P. falciparum Dd2 growth, SYBR Green, 72 h. Potency, µM (doses to about 28.9 µM), without a hit: at the top dose activity, negative = inhibition, most hits filed as inhibitors. 120,000 tested, 4.3% active; active = well fitted inhibition curve with a large enough effect;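 also: plate controls were DMSO vehicle for no effect and reference drug for full effect; nearly all actives have a fitted effect of over 65% in size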
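Infected erythrocytes (Dd2, 0.3% parasitemia, 2.5% hematocrit final) are added to compound in RPMI-1640/Albumax II medium, grown 72 h at 37C in low oxygen, then lysed with saponin/Triton-X containing SYBR Green and read by fluorescence.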
The depositor's hits bear a star; i = inactive; [ ] = dose if it differs, or a comment. Shown is part of a subset that was picked to be rich in hits. Potency is read from the fitted curve at half-maximal effect.

SMILES	Pf Dd2 inh
CN(Cc1cc(-c2cccs2)n[nH]1)C(=O)c1cn(CCN)nn1	-5%
Cn1nc(-c2cccs2)cc1[C@H]1CN2CC[C@H]1C[C@@H]2CNS(=O)(=O)c1ccccc1	i
COc1ccc(CCC(=O)N2CCCCCNC(=O)[C@@H]3CCCC[C@@H]32)cc1	-3%
O=C1Nc2ccc(-c3ccc(Cl)cc3)cc2C(=O)N2CCN(C(=O)c3cccs3)C[C@H]12	-42%
CC(C)(C)c1ccc(OCC(=O)N(Cc2ccco2)Cc2ccccc2F)cc1	-20%
CC(C)c1nc2c(c(-c3ccc(O)cc3)n1)CN(Cc1cccn1C)CC2	-19%
Cc1ccc(S(=O)(=O)c2cn(Cc3cccc(C)c3)c3cc4c(cc3c2=O)OCO4)cc1	-11%
COC(=O)c1c(-c2ccc(Cl)cc2)noc1N1CCN(c2cccc(C(F)(F)F)c2)CC1	7.1µM*
O=C(Nc1ccccc1)[C@@H]1C[C@@H](c2ccc(F)cc2)N([S+](=O)([O-])c2cccnc2)C1	10%[44.1 µM]
Cn1nc(-c2ccc(F)cc2)cc1[C@H]1CN2CC[C@H]1C[C@@H]2COC(=O)Nc1cccc(C(F)(F)F)c1	-19%
COc1ccccc1C(=O)N1CC(CNc2ccccc2)C2(C1)CN(c1ccccc1)C2 (stereo unspecified)	i
Cc1cccc(-c2nc(Cn3c(SCc4cccc(C(F)(F)F)c4)nc4ccncc43)c(C)o2)c1	-1%
COc1ccc(NC(=O)c2c(NC(=O)COc3ccccc3)sc3c2CCCCC3)cc1	11%[0.594 µM]
COc1ccc(-c2cc([C@H]3CN4CC[C@H]3C[C@@H]4CNC(=O)Nc3ccccc3)n(C)n2)cc1OC	5.6µM*
CN(C)Cc1cn(C[C@H]2C[C@@H](NC(=O)Nc3cccnc3)[C@H](O)[C@@H]2O)nn1	4%
O=C(c1ccccc1F)N1CCCC(CN2CCOCC2)CC1 (stereo unspecified)	-26%
CCOc1ccc2c(c1)c(=O)c(S(=O)(=O)c1ccc(Cl)cc1)cn2Cc1ccccc1C	13µM*
O=C(c1cn2c(n1)CNCC2)N1C[C@H](c2ccccc2)[C@@H]2[C@H]1C1CCN2CC1	0%
COc1ccc(C(=O)N2CCCC(c3nn(-c4ccccc4)c(=O)[nH]3)C2)cc1 (stereo unspecified)	i
CC(C)(C)CC(=O)N1CC[C@H]2CC(=O)N(Cc3cccnc3)CC[C@H]2C1	i
COc1ccc(OCc2nc(C(=O)NC(C)c3ccccc3)co2)cc1 (stereo unspecified)	-13%
COc1ccc(CCNC(=O)c2cc(=O)[nH]c3ccc(S(=O)(=O)N4CCCCC4)cc23)cc1OC	i
Cc1ccc([C@@H]2CN(C(=O)c3snnc3C)[C@@H]3C4CCN(CC4)[C@@H]32)cc1	14µM*
O=C1c2ccccc2-c2onc3c(Br)cc(NC4CCCCC4)c1c23	-4%
COc1ccccc1CNC(=O)C1(CCO)CCN(Cc2ccccc2)C1 (stereo unspecified)	i
SMILES	Pf Dd2 inh
COc1cccc(CNC(=O)C2CCCN(c3nc4ccccc4n4cccc34)C2)c1 (stereo unspecified)	i
CC(=O)N1CCCC2(C1)C(=NC1CCCC1)NC(=O)N2c1cc(F)cc(F)c1 (stereo unspecified)	-13%
CN(C)C(=O)N1Cc2ccccc2OC2(CCN(C(=O)CCC(=O)OC(C)(C)C)CC2)C1	2%
CN1[C@@H](CCC(=O)NCc2ccccc2)CNC(=O)[C@@H]2[C@H]1CCN2Cc1ccc(S(C)(=O)=O)cc1	-5%
COc1cccc(Nc2cc(CN3CCC(C)(NC(C)=O)CC3)cc(OC)c2)c1	i
CC(C)c1cnc(C2CCCN(C(=O)OC(C)(C)C)C2)[nH]1 (stereo unspecified)	11µM*
N#Cc1cccc(C(=O)NCC(=O)N2CCCCCCNC(=O)CC2c2ccccc2)c1 (stereo unspecified)	-23%
COCC(=O)NC[C@H]1OC[C@@H](NCc2ccc(F)cc2)[C@@H]1O	14µM*
COc1cccc(C(=O)NC2CCN(c3cc(-c4ccc(Cl)cc4)[nH]n3)CC2)c1	-3%
O=C(c1ccc(C(F)(F)F)cc1)N1CCC(c2n[nH]c(=O)n2-c2ccccc2)CC1	16%
O=C(NC1CCC1)C1CN(C(=O)Cn2nnc(-c3ccc(F)cc3)n2)CCO1 (stereo unspecified)	-3%
CC(=O)NC1(C)CCN(Cc2cnc(-c3cccc(F)c3)s2)CC1	i
Cn1c(=O)oc2cc(S(=O)(=O)N3CCC(C(=O)NCc4ccccc4)CC3)ccc21	23%
Cc1ccc(NC(=O)N2C[C@H](c3nc(-c4ccncc4)no3)[C@@H](C)C2)cc1C	i
CCOC(=O)c1c(C)[nH]c(C)c1S(=O)(=O)NCC(=O)Nc1cc(Cl)ccc1OC	0%
COc1ccc(OC)c(S(=O)(=O)NC[C@H]2C[C@@H]3CCN2C[C@@H]3c2cc(-c3ccc4ccccc4c3)nn2C)c1	i
CCOC(=O)C1CCCN(c2c(C(=O)c3ccc(OCC)cc3)cnc3ccccc23)C1 (stereo unspecified)	i
COc1cccc(-c2cccc(CN3CCCC(C)(NC(C)=O)C3)c2)c1 (stereo unspecified)	i
O=C(Cn1c2ncccc2c(=O)n1-c1ccccc1)Nc1ccc(Cl)cc1C(F)(F)F	8%
CCOC(=O)Cn1c(=O)n(-c2cccc(Cl)c2)c2nc(-c3ccccc3Cl)nc(C(N)=O)c21	10µM*
CCNC(=O)NC[C@H]1C[C@@H]2CCN1C[C@@H]2c1cc(-c2ccc(N(C)C)cc2)nc(C)n1	-4%[44.1 µM]
OCC1(CC2CC2)CCCN(c2nc(-c3ccccc3)no2)C1 (stereo unspecified)	-20%
CCCCN(Cc1ccccc1)C(=O)c1oc(=O)c2ccccc2c1-c1ccc(C)cc1	-12%
CC(C)(C)c1coc([C@@H]2COCCN2Cc2ccccc2F)n1	i
CC(C)c1nc2c(c(-c3ccc(O)cc3)n1)CN(Cc1ccccn1)CC2	i
SMILES	Pf Dd2 inh
Cn1cc(CNC(=O)c2ccc(OC3CCN(S(C)(=O)=O)CC3)c(Cl)c2)cn1	9%
O=[N+]([O-])c1cc(-c2nc(-c3ccccc3)no2)ccc1NCc1cccnc1	-20%
CN(Cc1cccnc1)C1CN(C(=O)CCc2nc3ccccc3s2)C1	-18%
Cc1ccc(C)c(NC(=O)C2CCCN(c3ncnc4onc(C)c34)C2)c1 (stereo unspecified)	-25%
CCOc1ccc2c(c1)c(=O)c(S(=O)(=O)c1ccccc1)cn2CC(=O)Nc1ccccc1OC	11µM*
COc1ccc(N2CCN(c3nc(C(=O)NCc4ccc(C)cc4)cs3)CC2)cc1	-10%
O=C(NCc1cccc(C(F)(F)F)c1)c1cnc(-c2ccccc2)nc1-c1ccncc1	1%
CC(C)NC(=O)C1c2ccccc2C(=O)N(C2CCCC2)C12CCCC2 (stereo unspecified)	11%
CCC(=O)N1CCc2cc(Br)cc(S(=O)(=O)N3CCC(C(=O)N(CC)CC)CC3)c21	10µM*
COc1ccc(C(=O)N(Cc2cc(OC)c(OC)c(OC)c2)CC2CCCO2)cc1 (stereo unspecified)	6%
O=c1[nH]c(N2CCOCC2)nc2c1CCN(S(=O)(=O)c1ccccc1F)CC2	i[5.79 µM]
CC[C@H]1CN2CC[C@H]1C[C@@H]2CN(Cc1ccc(SC)cc1)Cc1ccc(SC)cc1	3.5µM*
Cc1ccc(Nc2nc3nonc3nc2Nc2cccc(C(F)(F)F)c2)cc1Cl	1.1µM*
CCOc1ccc(OCC)c(NC(=O)C2CCCN(S(=O)(=O)c3cc(Br)cc4c3N(C(=O)CC)CC4)C2)c1 (stereo unspecified)	7.9µM*
